Assay results reported in PubChem BioAssay AID1486 (The Scripps Research Institute Molecular Screening Center, 2009).
The whole screen tested about 220,000 compounds, of which about 2,400 (1.1%) were called active. The sample holds actives, similar compounds and a random draw of the others, so the mix is not that of the screen.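 The calls were made as follows: active = inhibition above a per-campaign cutoff, the mean inhibition of all tested compounds plus 3 SD (cut at about 27% in these data); inactive = the rest.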

assay: growth loss in parental Ba/F3 cells – cell-based, murine pro-B, CellTiter-Glo luminescence, counter-screen for JAK2V617F inhibitor project (AID 1486); conditions: Ba/F3 parental viability, CellTiter-Glo ATP luminescence; at 5.6 µM; stronger effect = higher value;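 also: 0% = DMSO wells and 100% = JAK Inhibitor I control wells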

| SMILES | inhibition |
| --- | --- |
| Brc1ccc2ncnc(NCc3cccnc3)c2c1 | -4.51% (inactive) |
| Cc1cc(N2CCN(Cc3ccc4c(c3)OCO4)CC2)n2ncnc2n1 | 8.83% (inactive) |
| Nc1ccc(C(=O)OCC(=O)NC2CCS(=O)(=O)C2)cc1[N+](=O)[O-] (stereo unspecified) | -1.89% (inactive) |
| COc1cc(/C=C2/C(=O)ON=C2C)ccc1OCc1ccccc1F | 5.96% (inactive) |
| COc1ccccc1-c1nc(C#N)c(N2CCC(C(N)=O)CC2)o1 | 1.59% (inactive) |
| CC1(C)CC(CNCCC(c2ccc(F)cc2)c2ccco2)CCO1 (stereo unspecified) | 4.73% (inactive) |
| COc1ccc(Cn2c(-c3ccc(Cl)cc3)c[n+]3ccccc23)cc1 | 76.4% (active) |
| CCN(CC)CCn1c(N)c(S(=O)(=O)c2ccccc2)c2nc3ccccc3nc21 | 5.27% (inactive) |
| CCOCCCn1c(NN)nc2ccccc2c1=O | 1.96% (inactive) |
| CC1(C)CC(=O)C(C=NCCC2=CCCCC2)=C(O)C1 | 6.01% (inactive) |
| Cc1cc(Nc2ccc(Cl)cc2)nc(N2CCOCC2)n1 | -1.08% (inactive) |
| CCN1/C(=C/C(=S)Nc2ccccc2)Sc2ccccc21 | 0.08% (inactive) |
| CC1(C)C=C2[C@H]3CC[C@@H]4[C@@]5(C)CCC(=O)C(C)(C)[C@@H]5CC[C@@]4(C)[C@]3(C)CC[C@@]2(C(=O)O)CC1 | 4.85% (inactive) |
| CC(=O)NC(=S)Nc1ccc(NC(=S)NC(=O)c2ccc([N+](=O)[O-])cc2)cc1 | -2.36% (inactive) |
| Cc1nc2ccccc2nc(=O)c1NNc1ccc([N+](=O)[O-])cc1 | 4.24% (inactive) |
| COc1ccc(-c2csc(Cc3nc(O)cs3)n2)cc1 | 2.47% (inactive) |
| COC(=O)c1cccc(NS(C)(=O)=O)c1 | -2.38% (inactive) |
| CCOC(=O)c1[nH]c2c(c1-c1ccccc1)C(=O)CC(c1ccc(Cl)cc1)C2 (stereo unspecified) | 8.29% (inactive) |
| Cc1ccc(NC(=O)CN(C)CC(=O)Nc2cccc(F)c2)cc1[N+](=O)[O-] | 27.9% (active) |
| Clc1ccc(C[n+]2cc(-c3ccccc3)n3c2CCC3)cc1 | 63.7% (active) |
| COc1ccc(NC(=S)NCCNC(C)=O)cc1 | 3.11% (inactive) |
| CCOC(=O)N1CCN(C(=O)C2CCN(c3ncnc4c3sc3cccc(F)c34)CC2)CC1 | 40.6% (active) |
| CN(NC(=O)c1ccccc1)c1nc2ccccc2nc1C(F)(F)F | 5.67% (inactive) |
| O=C(Nc1cccc(F)c1)c1ccc(S(=O)(=O)N2CCCC2)cc1 | 7.79% (inactive) |

| SMILES | inhibition |
| --- | --- |
| C=C(C)Cn1c(SCC(=O)NCc2ccco2)nc2sc3c(c2c1=O)CCC3 | 1.93% (inactive) |
| CCOC(=O)c1ccc(NC(=O)CSc2ncccn2)cc1 | 0.67% (inactive) |
| C=CCNC(=S)N1CCc2[nH]c3ccccc3c2C1 | 0.22% (inactive) |
| COc1ccc(NS(=O)(=O)c2ccc(NC(=O)c3ccc(N(C)S(C)(=O)=O)cc3)cc2)cc1 | 5.44% (inactive) |
| CCCNC(=O)OC[C@H]1O[C@H](CCO/N=C/[C@@H](NS(=O)(=O)c2ccc(C)cc2)[C@H](C)/C=C/CC(=O)OC)C=C[C@@H]1Oc1ccc(OC)cc1 | 1.98% (inactive) |
| COc1cc(OC)cc(C(=O)N[C@H](C(=O)Nc2nc3ccccc3[nH]2)C(C)C)c1 | 16.4% (inactive) |
| CC(=O)N/C(=C/c1ccc(OC(F)F)cc1)C(=O)O | 6.54% (inactive) |
| CC(C)(C)C(=O)OCc1nc(-c2ccc(O)c(O)c2)cs1 | 55.4% (active) |
| CN(C)S(=O)(=O)c1ccc(C(=O)NCC(C)(C)N2CCOCC2)cc1 | 0.19% (inactive) |
| COc1ccc(NS(=O)(=O)c2ccc(NC(C)=O)cc2)cc1OC | 36.4% (active) |
| COC(=O)COc1ccc(S(=O)(=O)Nc2ccc(NC(C)=O)cc2)cc1 | 3.84% (inactive) |
| CC(C)OCCCNc1ncnc2c1[nH]c1ccc(F)cc12 | 69.9% (active) |
| CCOC(=O)c1c(-c2ccc(C)cc2)csc1/N=C(\C)C1=C(O)c2ccccc2C1=O | -0.41% (inactive) |
| O=C1CCCN1CCCNc1ncnc2c1[nH]c1ccccc12 | 2.08% (inactive) |
| O=C1CCCC(O)=C1C=NCCc1ccccc1 | 42.9% (active) |
| COc1ccc2nc(Nc3nc(-c4cc5ccccc5oc4=O)cs3)sc2c1 | 6.64% (inactive) |
| CCCCCc1ccc(-c2ccc(C(=O)O)cc2)nc1 | 6.06% (inactive) |
| CNC(=O)Nc1cc(C(C)(C)C)no1 | 54.8% (active) |
| COc1cc(/C=C2/C(=O)ON=C2C)ccc1OCc1cccc(F)c1 | 59.9% (active) |
| CC(=O)c1sc(NC(=O)c2cccc3ccccc23)nc1C | 4.12% (inactive) |
| COc1cc2c(cc1OC)CN(C(=O)c1ccc(S(=O)(=O)N3CCCCCC3)cc1)CC2 | 10% (inactive) |
| COc1ccccc1/C=N\Nc1cc(C)nc(-n2nc(C)cc2C)n1 | 7.87% (inactive) |
| O=C(Nc1ccc(CSc2ccccc2)cc1)c1ccc(CN2CCOCC2)cc1 | 6.68% (inactive) |
| COC(=O)c1ccc(CN2CCN(CCCc3ccccc3)C(CCO)C2)cc1 (stereo unspecified) | 4.68% (inactive) |

| SMILES | inhibition |
| --- | --- |
| Cc1cc(NC(=O)CSc2nc3cc(Cl)ccc3c(=O)n2Cc2ccco2)no1 | 8.02% (inactive) |
| Cc1ccc(C2NC(C(=O)O)CS2)cc1 (stereo unspecified) | 4.83% (inactive) |
| Cc1cc(Oc2ccccc2)nc(N2CCOCC2)n1 | 2.47% (inactive) |
| COc1ccc(N2C(=O)CNC2=S)cc1 | 2.23% (inactive) |
| Cc1ccc(S(=O)(=O)CC(=O)Nc2c(C)n(C)n(-c3ccccc3)c2=O)cc1 | 7.55% (inactive) |
| COc1ccc(-c2cc(C(F)(F)F)nc(SCC(=O)Nc3ccc4c(c3)OCO4)n2)cc1OC | 6.51% (inactive) |
| CCN1CCN(CCNC(=O)c2ccc(/C=C3/Sc4ccccc4N(Cc4cccc(C)c4)C3=O)cc2)CC1 | 13.1% (inactive) |
| O=C(NCc1ccccc1Cl)C1CCCO1 (stereo unspecified) | 4.65% (inactive) |
| Cc1ccccc1OCC(=O)Nc1nc(C)c(C(=O)N(C)C)s1 | 7.55% (inactive) |
| Cc1cc(C)n(-c2cc(Oc3ccccc3)ncn2)n1 | 4.63% (inactive) |
| COc1ccc(-n2nnnc2-c2nc3ccccc3s2)cc1 | 2.01% (inactive) |
| CCN(C(=O)COC(=O)c1c(NC(C)=O)sc(C)c1C)C1CCS(=O)(=O)C1 (stereo unspecified) | 8.25% (inactive) |
| O=C(CNS(=O)(=O)c1ccccc1)NCC(=O)OCc1ccccc1F | 8.12% (inactive) |
| CN(CC(=O)NC1CCCC1)S(=O)(=O)c1cnc[nH]1 | -0.47% (inactive) |
| CC1CCCCN1S(=O)(=O)c1ccc(C(=O)Nc2nnc(-c3cccs3)o2)cc1 (stereo unspecified) | 34.1% (active) |
| CC(=O)c1ccc(Oc2cc(C)nc(-n3nc(C)cc3C)n2)cc1 | 73.9% (active) |
| COC(=O)c1ccc(NC(=S)Nc2cccc(C)n2)cc1 | -3.59% (inactive) |
| COc1ccc(-c2nn(C)c(=O)c3ccccc23)cc1NC(=O)COc1ccccc1 | -0.19% (inactive) |
| Cc1cc(NCc2cccnc2)no1 | 1.06% (inactive) |
| CC1CCCN(S(=O)(=O)c2ccc(C(=O)Nc3nnc(-c4ccncc4)o3)cc2)C1 (stereo unspecified) | 6.63% (inactive) |
| CN(C)c1cc[n+](Cc2ccccc2)cc1 | 66.3% (active) |
| COc1ccc(CCNC(=O)CC2SC(=Nc3cc(C)cc(C)c3)NC2=O)cc1OC (stereo unspecified) | 2.92% (inactive) |
| COc1ccc(-n2c(SCC(=O)NCc3ccco3)nnc2-c2c[nH]c3ccccc23)cc1 | 7.39% (inactive) |
| CCOC(=O)c1[nH]c2c(c1C)C(=O)CC(c1ccc(N(C)C)cc1)C2 (stereo unspecified) | 4.47% (inactive) |

| SMILES | inhibition |
| --- | --- |
| NS(=O)(=O)c1ccc(CNC(=O)c2cnccn2)cc1 | -6.36% (inactive) |
| O=C1CCCCC1C(=O)c1ccccc1 (stereo unspecified) | 0.06% (inactive) |
| CS(=O)(=O)N1CCN(C(=O)Cc2ccccc2)CC1 | -0.7% (inactive) |
| COc1cccc(Nc2nnc(SCC(=O)N3CC(=O)Nc4ccccc43)s2)c1 | -3.89% (inactive) |
| COCCCNC(=O)Cn1cc(/C=C(\C#N)C(=O)N2CCN(c3ccccc3)CC2)c2ccccc21 | 2.71% (inactive) |
| CCOC(=O)C1(S(=O)(=O)c2ccccc2)CCN(Cc2ccccc2)CC1 | 8.01% (inactive) |
| O=C(CN1CCCCC1)Nc1ccccc1Cl | 5.49% (inactive) |
| Cc1ccc(CNC(=O)C2CC(c3ccccc3[N+](=O)[O-])=NO2)o1 (stereo unspecified) | 0.33% (inactive) |
| Cc1ccc(/C=N/NC(=S)Nc2cccc(S(=O)(=O)N(C)C)c2)o1 | 2.16% (inactive) |
| CCc1[nH]nc(C(=O)N2CCCC(CNS(=O)(=O)c3cccs3)C2)c1C (stereo unspecified) | 6.5% (inactive) |
| CCOC(=O)N1CCN(C(c2cccnc2)c2ccc3cccnc3c2O)CC1 (stereo unspecified) | 35.8% (active) |
| CN(Cc1cccnc1)C(=O)c1cc(COc2ccc3ncccc3c2)on1 | 84.6% (active) |
| CCCOc1ccc(NC(=O)C2OC3OC(C)(C)OC3C3OC(C)(C)OC23)cc1 (stereo unspecified) | 4.19% (inactive) |
| CCN(CC)S(=O)(=O)c1ccc(OC(C)C)c(N)c1 | 5.49% (inactive) |
| COC(=O)C(C)Sc1nc2c(c(=O)n(C)c(=O)n2C)n1Cc1cccc(C)c1 (stereo unspecified) | 4% (inactive) |
| CN1/C(=C\C=C2\N=C(c3ccc(F)cc3)OC2=O)C(C)(C)c2ccccc21 | 30.4% (active) |
| O=C(c1cncc(Br)c1)N1CCN(c2ccc([N+](=O)[O-])cc2)CC1 | 6.79% (inactive) |
| CC1Cc2ccccc2N1CC(=O)Nc1ccc2c(c1)OC(F)(F)O2 (stereo unspecified) | 4.14% (inactive) |
| O=c1cc(-c2ccccc2)[nH]c2cc(F)ccc12 | 72.4% (active) |
| CN(C)c1ccc(/C=N/N(Cc2ccccc2)c2ccccc2)cc1 | 8.22% (inactive) |
| COC(=O)COc1cccc2c(=O)n(CC(=O)NCc3ccccc3)ccc12 | 44.3% (active) |
| Cc1ccc(S(=O)(=O)Nc2ccc3ncccc3c2)cc1 | 37.5% (active) |
| CC1CCN(C(=O)c2ccc(S(=O)(=O)Cc3cc(F)ccc3F)c([N+](=O)[O-])c2)CC1 | 2.51% (inactive) |
| Cc1noc(C)c1COc1cccc(C(=O)Nc2cccnc2)c1 | 1% (inactive) |
